Data taken from ChEMBL document CHEMBL4513216, “Probing the Open Global Health Chemical Diversity Library for Multistage-Active Starting Points for Next-Generation Antimalarials” (ACS Infect Dis, 2020).
Among all 68,000 compounds or so, about 2,700 (4%) showed an effect of 50% or more. This is one part of a sample in which strong results are shown more often than they occur.

tested on: Plasmodium berghei; test: Screen against P. berghei liver stage (PbLuc), transformed with Luciferase, at 2uM; assay type: functional, HepG2; conditions: tested at 2 uM

Question: Which INHIBITION does the source give for `O=C1NCCCCC1NCc1csc(-c2ccc(F)cc2)n1` (stereo not drawn) here?
Answer: 13.91%

Question: With `Cc1nn(C)c(C)c1C1CCCN1Cc1nc(C2CC2)no1` (stereo not drawn) as the compound, how does the INHIBITION read?
Answer: -38.96%

Question: With `CSc1ccc(CN2C[C@@H]3CC[C@@](O)(c4ccc(C)cn4)[C@@H]3C2)cc1` as the compound, how does the INHIBITION read?
Answer: 61.3%

Question: With `CCSc1ncc(-c2nccn2CCN(C)C)cn1` as the compound, how does the INHIBITION read?
Answer: 59.03%

Question: For `CC(C)c1cc(NC(=O)CN2CCCC2Cn2cncn2)on1` (stereo not drawn), which INHIBITION is on record?
Answer: -98.79%

Question: How did the INHIBITION turn out when `CCCn1c(C)c(CC(=O)NCCOC)c2c1CC(C)(C)CC2=O` was run?
Answer: 18.91%

Question: For `CCc1nccn1C1CCCN(C(=O)Cc2ccc(OC)c(F)c2)C1` (stereo not drawn), which INHIBITION is on record?
Answer: 29.71%

Question: `CCC(CO)(CO)NC(=O)C1CCC(=O)N(CCc2ccccc2)C1` (stereo not drawn) was tested. Which INHIBITION did it give?
Answer: -19.02%

Question: How did the INHIBITION turn out when `O=C(Nc1cccnc1)[C@H]1C[C@H]2CN(Cc3ccc(F)cc3)C[C@@H]1O2` was run?
Answer: 6.35%

Question: Which INHIBITION does the source give for `CC(C)c1nc(C2CCCN(C(=O)CCn3ccccc3=O)C2)no1` (stereo not drawn) here?
Answer: 29.59%

Question: With `COCCNC(=O)C(C)N1CCN(C)CC1` (stereo not drawn) as the compound, how does the INHIBITION read?
Answer: 7.9%

Question: How did the INHIBITION turn out when `Cn1cc(C[C@H]2[C@H](O)CCN2Cc2ccncc2)cn1` was run?
Answer: 20.41%

Question: With `CCCN(CC(=O)N(C)C)C(=O)c1ccc(-c2nc(C)cs2)cc1` as the compound, how does the INHIBITION read?
Answer: -0.15%

Question: For `N#Cc1ccc(N2CCC3(CC2)CC(N2CCOCC2)CO3)cc1` (stereo not drawn), which INHIBITION is on record?
Answer: -0.69%

Question: For `Cc1ccc2cc(CN(C)Cc3nccs3)c(=O)[nH]c2c1`, which INHIBITION is on record?
Answer: -0.38%

Question: `O=C(CCN1CCCC1=O)Nc1cnn(-c2ccccc2Cl)c1` was tested. Which INHIBITION did it give?
Answer: 25.35%

Question: Which INHIBITION does the source give for `CC(C)c1nc(C2CCCN(C(=O)c3ccc4[nH]cnc4c3)C2)no1` (stereo not drawn) here?
Answer: 33.91%

Question: `COc1cc(NC(=O)c2ccc(C)cc2C)c(C(=O)N(C)C)cc1OC` was tested. Which INHIBITION did it give?
Answer: 26.48%

Question: `O=C(c1ccsc1)N1C[C@H]2CN(Cc3cccnc3)C(=O)[C@H]2C1` was tested. Which INHIBITION did it give?
Answer: 18.91%

Question: How did the INHIBITION turn out when `CCc1ccc(C(=O)N2CCN(CCO)CC2)o1` was run?
Answer: 31.7%

Question: Which INHIBITION does the source give for `CC(C)NC(=O)N1CC(=O)c2sc(Nc3ccc(C#N)cc3)nc2C1` here?
Answer: -42.69%

Question: For `O=C(NCc1cncc2c1CCN(CC1CCOC1)C2)c1ccno1` (stereo not drawn), which INHIBITION is on record?
Answer: 69.13%

Question: Which INHIBITION does the source give for `COC(=O)c1ccc2ccn(CC3CCCCO3)c(=O)c2c1` (stereo not drawn) here?
Answer: -32.35%

Question: For `CS(=O)(=O)NC(=O)c1cnc2c(cnn2C2CCCC2)c1`, which INHIBITION is on record?
Answer: 64.35%

Question: How did the INHIBITION turn out when `CC(C)COCc1cncc2c1CCN(Cc1cnn(C)c1)C2` was run?
Answer: -40.42%

Question: Which INHIBITION does the source give for `Cc1cc(C(=O)N2CCc3c(ncnc3N3CCOCC3)C2)[nH]n1` here?
Answer: -0.79%

Question: Which INHIBITION does the source give for `CC(C)S(=O)(=O)NCC(Cc1cccc(F)c1)N1CCNC1=O` (stereo not drawn) here?
Answer: 53.44%

Question: `CCCOCCN1CCC2(CC1)CC(=O)N(Cc1cc(F)cc(F)c1)C2` was tested. Which INHIBITION did it give?
Answer: 7.13%
